CIT2-GFP yeast – alters CIT2-GFP fluorescence in TOR pathway yeast screen; S. cerevisiae CIT2-GFP strain, flow cytometry, 3 h; 100 means same as DMSO wells; GFP response vs DMSO, % at 10 µM; hit rate 0.065% among 320,000;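 active = GFP response relative to DMSO above a set limit, near the screen mean plus 3 SD, cut at about 150% in these data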;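 also: ratio of well median GFP fluorescence to mean of DMSO wells on the plate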
AGP1 TOR yeast – alters AGP1-GFP fluorescence in TOR pathway yeast screen; hit rate 0.02% among 320,000; GFP response vs DMSO, % at 10 µM; S. cerevisiae AGP1-GFP multiplex flow cytometry, 3 h; GFP as percent of DMSO wells;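 active = GFP response relative to DMSO above a set limit, near screen average plus 3 SD, cut at about 150% in these data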;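 also: median GFP channel fluorescence of the gated AGP1 strain per well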
LAP4-GFP MLPCN – yeast TOR pathway LAP4-GFP modulation; S. cerevisiae LAP4-GFP multiplex, flow cytometry GFP, 3 h; median GFP as percent of DMSO wells; GFP response vs DMSO, % at 10 µM; hit rate 0.34% among 320,000;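 active = GFP response vs DMSO above a set limit, about the screen mean plus 3 SD, cut at about 150% in these data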
MEP2-GFP yeast – yeast TOR pathway MEP2-GFP modulation; S. cerevisiae MEP2-GFP strain, flow cytometry GFP, 3 h; 100% = DMSO control level; GFP response vs DMSO, % at 10 µM; hit rate 0.51% among 330,000;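 active = GFP response versus DMSO above a set limit, roughly screen mean plus 3 SD, cut at about 180% in these data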;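 also: median GFP fluorescence of the barcode-gated MEP2-GFP cells per well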
RPL19A TOR yeast – modulators of TOR pathway RPL19A-GFP in S. cerevisiae; hit rate 0.3% among 330,000; S. cerevisiae RPL19A-GFP strain, flow cytometry, 3 h; active compounds read low; AID 2025; percent response vs DMSO, % at 10 µM;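 active = percent response vs DMSO below 50%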;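 also: median channel GFP fluorescence of the barcoded RPL19A-GFP strain; lower means less RPL19A-GFP as with rapamycin TOR inhibition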
LAP4 cherry2 – reconfirmed LAP4-GFP TOR pathway modulator in yeast; S. cerevisiae LAP4-GFP strain, flow cytometry GFP, 3 h; shares compounds with LAP4-GFP MLPCN; GFP response vs DMSO, % at 10 µM; hit rate 20% among 590;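 active = GFP signal as percent of the solvent control above about 150%, meaning raised reporter expression, limit read from the data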
MEP2-GFP pick2 – reconfirmed MEP2-GFP TOR pathway modulator in yeast; shares compounds with LAP4-GFP MLPCN; hit rate 10% among 590; S. cerevisiae MEP2-GFP strain, flow cytometry GFP, 3 h; GFP response vs DMSO, % at 10 µM;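 active = GFP signal above 150% of the solvent control wells, that is a rise of more than half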;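 also: median channel GFP fluorescence of all gated yeast cells per well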
RPL19A-GFP pick2 – second confirmation of modulators of TOR reporter RPL19A-GFP in yeast; shares compounds with LAP4-GFP MLPCN; S. cerevisiae RPL19A-GFP strain, flow cytometry GFP, 3 h; active compounds read low; 100% means same as DMSO wells; GFP response vs DMSO, % at 10 µM; AID 2623; hit rate 3% among 590;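 active = under 65% GFP response relative to DMSO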;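 also: median GFP channel fluorescence per well over the all cells gate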
CIT2 GFP CP2 – yeast CIT2-GFP TOR reporter modulation, second cherry pick; GFP response vs DMSO, % at 10 µM; hit rate 8% among 590; shares compounds with LAP4-GFP MLPCN; S. cerevisiae CIT2-GFP strain, flow cytometry GFP, 3 h; DMSO control wells read 100%;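 active = GFP response vs DMSO above about 150%, limit read from the data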;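 also: median green fluorescence per well over all gated yeast cells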
AGP1 GFP CP2 – yeast AGP1-GFP TOR reporter modulation, second cherry pick | shares compounds with LAP4-GFP MLPCN | S. cerevisiae AGP1-GFP strain, flow cytometry GFP, 3 h | percent response vs DMSO, % at 10 µM | 590 tested, under 10 active | AID 2643;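 active = over 150 percent of DMSO response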;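 also: median GFP channel fluorescence over all cells without mother daughter split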
s288c autofluor – yeast s288c autofluorescence artifact, counter-screen. shares compounds with LAP4-GFP MLPCN. S. cerevisiae s288c, 520 nm autofluorescence, flow cytometry, 3 h; active compounds read high; zero means same as solvent-only cells. fluorescence change (kMESF span) at 33 µM. 610 tested, under 10 active. AID 2757;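 active = fluorescence span over the dose series, or activity score, above about 33, limit read from the data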
Yeast autofl DR – yeast s288c autofluorescence artifact in dose response. AID 488829. shares compounds with LAP4-GFP MLPCN. fluorescence change (span) at 33 µM. 110 tested, under 10 active. S. cerevisiae s288c parental, compound autofluorescence, flow cytometry, 3 h;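 active = fluorescence change span, or the activity score built from it, above 25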
TORC1 bypass gr – stops wildtype yeast growth while TORC1 bypass cells still grow; S. cerevisiae BY4741 spot growth rating, 48-72 h; active compounds read low; shares compounds with LAP4-GFP MLPCN; growth rating (0-3) at 30 µM; 120 tested, under 10 active; AID 504456;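 active = growth rating at most 1 for wild type yeast while the TORC1 bypass strain still grows fully, rated 3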
Each line names hits and unclear results; the compound was inactive in the other large screens (follow-up assays come after a bar, where shown). Rows were chosen to be rich in hits. Some 0.89% of all compounds tested hit in one or more screens of this group.

COC(=O)c1sc(N2C(=O)C(O)=C(C(=O)c3ccc(C)o3)C2c2cc(OC)ccc2OC)nc1C (stereo unspecified)	none
Cc1cc(C)cc(-n2ccn(CC(=O)NCCc3ccccc3)c(=O)c2=O)c1	none
Cc1cc(C)c(C(=O)N2CCCC(Nc3ccc(F)cc3)C2)o1 (stereo unspecified)	LAP4-GFP MLPCN 200.9 | LAP4 cherry2 inactive | MEP2-GFP pick2 inactive | RPL19A-GFP pick2 inactive | CIT2 GFP CP2 inactive | AGP1 GFP CP2 inactive
COc1ccc2c(/C=C/c3cc[n+](C)cc3)c[nH]c2c1	CIT2-GFP yeast 210, LAP4-GFP MLPCN 150, MEP2-GFP yeast 207 | s288c autofluor inactive
Cc1c(C)c2cccnc2c2ncccc12	LAP4-GFP MLPCN 183 | LAP4 cherry2 inactive | MEP2-GFP pick2 inactive | RPL19A-GFP pick2 inactive | CIT2 GFP CP2 inactive | AGP1 GFP CP2 inactive
Cc1ccsc1/C=N/Nc1ncc(Cl)cc1Cl	LAP4-GFP MLPCN 300.2 (no result: RPL19A TOR yeast) | s288c autofluor inactive
O=C(OCC(=O)N1CCCc2ccccc21)c1ccc(S(=O)(=O)C(F)F)cc1	none
COc1ccc(CNC(=O)C2CCCN2S(=O)(=O)c2ccc(C)cc2)cc1 (stereo unspecified)	none
COc1ccc(NC(=O)N2CCC(C(=O)c3ccc(F)cc3)CC2)cc1	LAP4-GFP MLPCN 400 | LAP4 cherry2 inactive | MEP2-GFP pick2 inactive | RPL19A-GFP pick2 inactive | CIT2 GFP CP2 inactive | AGP1 GFP CP2 inactive
Cc1cc(C)cc(C(=O)Nc2ccncc2)c1	none
Cc1nc(SC(C)C(=O)Nc2c(C)n(C)n(-c3ccccc3)c2=O)nc(C)c1C (stereo unspecified)	none
Cc1ccc(C(=O)O/N=C(\N)Cc2cccs2)c(Cl)c1	LAP4-GFP MLPCN 232.4 | s288c autofluor inactive
CCN(CC)C(=S)SSC(=S)N(CC)CC	LAP4-GFP MLPCN 187.0 | LAP4 cherry2 181.4 | MEP2-GFP pick2 inactive | RPL19A-GFP pick2 inactive | CIT2 GFP CP2 inactive | AGP1 GFP CP2 inactive | s288c autofluor inactive
COc1ccc2c(c1)CC[C@@H]1[C@@H]2CC[C@]2(C)[C@@H](C(=O)O)C[C@@H]12	LAP4-GFP MLPCN 167.2 | LAP4 cherry2 inactive | MEP2-GFP pick2 inactive | RPL19A-GFP pick2 inactive | CIT2 GFP CP2 inactive | AGP1 GFP CP2 inactive
COCc1nc(-c2cc(OC)c(OC)c(OC)c2)no1	MEP2-GFP yeast 793, RPL19A TOR yeast 25 | LAP4 cherry2 inactive | MEP2-GFP pick2 inactive | RPL19A-GFP pick2 inactive | CIT2 GFP CP2 inactive | AGP1 GFP CP2 inactive
CC(=O)N(\C=C/C=C/C=C1\Sc2ccccc2C1=O)c1ccccc1	CIT2-GFP yeast 200.4, LAP4-GFP MLPCN 166.6, MEP2-GFP yeast 283.1 | s288c autofluor inactive
CCn1cc(CN2CCc3c([nH]c4ccccc34)C2c2cccc(OC)c2)c(C)n1 (stereo unspecified)	none
O=[N+]([O-])c1ccc(Cl)c2cccnc12	none
O=C(COc1c(Br)cc(Br)c2cccnc12)N1CCCCC1	none
Cc1ccc(C(=O)O/N=C(\N)Cc2ccc([N+](=O)[O-])cc2)c(Cl)c1	none
CC(=O)NC(c1ccccc1)c1cc(Cl)c2cccnc2c1O (stereo unspecified)	none
C#CCOc1c(Br)cc(/C=C2/C(=O)ON=C2C)cc1OC	LAP4-GFP MLPCN 197 | LAP4 cherry2 187 | MEP2-GFP pick2 inactive | RPL19A-GFP pick2 inactive | CIT2 GFP CP2 inactive | AGP1 GFP CP2 inactive | s288c autofluor inactive
Cc1cc(OCC(=O)N(Cc2ccco2)c2c(N)n(Cc3ccccc3)c(=O)[nH]c2=O)ccc1Cl	none
Cc1ccc(S(=O)(=O)N2CCCC2)cc1C(=O)NCC(C)(C)N1CCOCC1	none
CN(CC(=O)Nc1c(Cl)cccc1Cl)C(=O)C1CC(=O)N(Cc2ccccc2)C1 (stereo unspecified)	none
Oc1c(I)cc(Cl)c2cccnc12	LAP4-GFP MLPCN 286.0 | LAP4 cherry2 226.0 | MEP2-GFP pick2 216.3 | RPL19A-GFP pick2 inactive | CIT2 GFP CP2 176.4 | AGP1 GFP CP2 inactive | s288c autofluor inactive | Yeast autofl DR inactive | TORC1 bypass gr inactive
Cc1ccc(NC(=O)c2cc(-n3cnnc3)ccc2Cl)cc1	none
CC(C)N1CCc2c(sc(NC(=S)NC(=O)c3ccccc3)c2C#N)C1	none
CCOCCCNC(=O)Cn1nc(Cc2ccncc2)c2ccccc2c1=O	none
COc1ccc(N2C(=O)C(Cl)=C(NCc3ccccc3)C2=O)cc1	none | s288c autofluor inactive
Oc1ccc(Cl)cc1/C=N/c1nccs1	none
O=C1C=C(O)c2cccc(O)c2C1=O	none
Cc1ccc(N=c2ssnc2Cl)cc1	LAP4-GFP MLPCN 163.1 | LAP4 cherry2 inactive | MEP2-GFP pick2 inactive | RPL19A-GFP pick2 inactive | CIT2 GFP CP2 inactive | AGP1 GFP CP2 inactive | s288c autofluor inactive
CCOC(=O)CCC(NC(=O)c1ccc(NCN2C(=O)CCC2=O)cc1)C(=O)OCC (stereo unspecified)	none
COc1cc(N=c2ssnc2Cl)c(OC)cc1Cl	LAP4-GFP MLPCN 161.5 | LAP4 cherry2 159.3 | MEP2-GFP pick2 inactive | RPL19A-GFP pick2 inactive | CIT2 GFP CP2 inactive | AGP1 GFP CP2 inactive | s288c autofluor inactive
COc1ccc(-c2cn(Cc3ccc4ccccc4c3)nn2)cc1	none
CCCc1cc(C(=O)NNC(=S)NC2CCCCC2)cs1	none
